Our source for the binding signal values is paper PMC7819943, “Rice protein-binding microarrays: a tool to detect cis-acting elements near promoter regions in rice”.

The full ranking holds about 68,000 sequences; the median of “fluorescence intensity (a.u.)” is about 9,100, and the highest 2% start at about 16,000. The entries come from a sample that favours the highest values as a whole.

Sequence of OsWRKY34 (Q0JBA9 entry or part of it): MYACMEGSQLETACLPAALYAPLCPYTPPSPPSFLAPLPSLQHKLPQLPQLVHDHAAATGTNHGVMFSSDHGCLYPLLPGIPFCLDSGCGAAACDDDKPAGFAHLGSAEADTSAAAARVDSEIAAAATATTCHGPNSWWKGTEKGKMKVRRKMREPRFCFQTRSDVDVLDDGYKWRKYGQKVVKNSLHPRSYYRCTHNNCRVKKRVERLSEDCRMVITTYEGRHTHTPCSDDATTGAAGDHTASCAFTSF

For the experiment, the target named is OsWRKY34 (Oryza sativa, UniProt Q0JBA9 1-250). Kind of experiment: protein-binding microarray (RPBM); PBS, 2% BSA, 51.3 ng/ul salmon testes DNA, 50 uM zinc acetate, 200 nM TF, 25 C, 1 h; high values mean tight binding. The following applies: protein: recombinant; tags: N-terminal polyhistidine and DsRed monomer fusion (pET32a); label: CyDye5-dUTP incorporated in the synthesized complementary strand; 3' TTTTT single-stranded linker to array surface; dsDNA, one strand shown. Put shortly:
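The binding signal is fluorescence intensity per feature, in arbitrary units, read on an Axon 4000B scanner. Polyhistidine- and DsRed-tagged transcription factors (N-terminal fusions) from E. coli BL21-CodonPlus were purified on Ni–NTA and applied at 200 nM for 1 h at 25 °C to a double-stranded, BSA-blocked custom Agilent array in buffer with 50 µM zinc acetate.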
For “GGTAAAACATGTTGGATTTTATTTTGGTGGGATGTGCAATCGGAGTCACCTAGTGCAG”, the binding signal was 9620 fluorescence intensity (a.u.).

For “GGAAAAAGAACAATCTGCGACCAACCTCTTTTTTCTATCCCGGAGTCACCTAGTGCAG”, the binding signal is 8980 fluorescence intensity (a.u.).

“TCTCGTTTCGTTCGTGTATCATGTTTTTTTTTGGGTCGCTCGGAGTCACCTAGTGCAG”: the binding signal was 8730 fluorescence intensity (a.u.).

Take “CAGTGCGTATTTGCAATATATATATATAGGAAAGTTTCTTCGGAGTCACCTAGTGCAG”: the binding signal is 9390 fluorescence intensity (a.u.).

Consider “CCAGAACGGCCGGTCAACGGCACCGTTGACCGTATGAGGGCGGAGTCACCTAGTGCAG”, for which the binding signal is 52400 fluorescence intensity (a.u.).

As for “GATTTTTTTTTTCTCGTCTCCTCGTTTTTGCTTGCCTTTCCGGAGTCACCTAGTGCAG”, the binding signal is 19200 fluorescence intensity (a.u.).

As for “GGTTAGGGTTTGGGGTGGGGAGGGGTGGATGCGCGTGGGCCGGAGTCACCTAGTGCAG”, the binding signal is 21600 fluorescence intensity (a.u.).

Take “GAGTTTTCCGTGTGGAGGGTGTGGATTTTTTCGTGTGTTCCGGAGTCACCTAGTGCAG”: the binding signal is 15500 fluorescence intensity (a.u.).

“TGGAGGAGGGGAGGCCGGGGATTGTTTTTATAGGGGAGGGCGGAGTCACCTAGTGCAG”: the binding signal was 30500 fluorescence intensity (a.u.).

As to “GGGCTTGTTGGGGTTGCTGTGGTAGCCGGGAGGGAGGGGACGGAGTCACCTAGTGCAG”, the binding signal was 28500 fluorescence intensity (a.u.).

“TTTCATTTTTTTTTACCACCTCACCTTCTGTGTTTCTTTTCGGAGTCACCTAGTGCAG”: the binding signal is 9040 fluorescence intensity (a.u.).

Turning to “GGGTATTTTTTAAGTAGCTAGGTGTATAATTAAATTAGTTCGGAGTCACCTAGTGCAG”, the binding signal is 8760 fluorescence intensity (a.u.).

Regarding “AACAGCCTGTTTTTGTGTGTTTTTTTCGTAAGTAATTAGTCGGAGTCACCTAGTGCAG”, the binding signal is 8760 fluorescence intensity (a.u.).

For “TCGTTACATGTTCTTTCATTCTCGTATTGCATTATCTGCTCGGAGTCACCTAGTGCAG”, the binding signal is 9260 fluorescence intensity (a.u.).

For the sequence “CTCTCTACGGCTAGCTACTCCCATTTGTGGTCAACACCTCCGGAGTCACCTAGTGCAG”, the binding signal was 10500 fluorescence intensity (a.u.).

Regarding “GAGGAGCTCGCCAATTGTTCCGCGTCATATCGCCAGCTCTCGGAGTCACCTAGTGCAG”, the binding signal is 9060 fluorescence intensity (a.u.).

With “AATTGCTGTTGACCTGTTGTTGTGCTCCAACATCCAAACACGGAGTCACCTAGTGCAG”, the binding signal was 8290 fluorescence intensity (a.u.).

As to “CAGGTAATGGATTGATTGCAGGGTTGGGATTTGACCAGGTCGGAGTCACCTAGTGCAG”, the binding signal was 11300 fluorescence intensity (a.u.).

Turning to “TTCGTTGTACTTACCATCGTTGTTTAGTTTGATTTTTTTTCGGAGTCACCTAGTGCAG”, the binding signal is 8950 fluorescence intensity (a.u.).

On to “TGCTTCTTGGACATCGCATCATATTTAAGCATGTTTTCCTCGGAGTCACCTAGTGCAG”, for which the binding signal was 10500 fluorescence intensity (a.u.).

On to “GGGCGGTTCTTCTTCTTCGTCTTCGTCTTGGCGCCGGTCGCGGAGTCACCTAGTGCAG”, for which the binding signal was 17200 fluorescence intensity (a.u.).

On to “GGAGGGGCGGGGTGGCGCGGCGAGGCCGGCGACAAGGCCGCGGAGTCACCTAGTGCAG”, for which the binding signal was 9130 fluorescence intensity (a.u.).

“CTACACACAAACTTCCAACTTTTCTGTCACATCGTTCCAACGGAGTCACCTAGTGCAG”: the binding signal was 11900 fluorescence intensity (a.u.).

On to “GCCGAGCCGCGTCCCTTTTTCCCATCGCCCACGCAGCGAGCGGAGTCACCTAGTGCAG”, for which the binding signal was 8920 fluorescence intensity (a.u.).

On to “TAACGCCGTTTACCTTTTAACAAACGTTTTACCTTTCGTTCGGAGTCACCTAGTGCAG”, for which the binding signal is 10400 fluorescence intensity (a.u.).

With “AAAGGTGAGTAGTGGTTTCTGGGTTGCGTCTCCCTTTTTCCGGAGTCACCTAGTGCAG”, the binding signal is 12600 fluorescence intensity (a.u.).

Turning to “GTGAGGGTGTGGTTACAGTGGGTTGGTTTTTTTTCTCCCCCGGAGTCACCTAGTGCAG”, the binding signal was 11800 fluorescence intensity (a.u.).

Consider “CGAGGGTTTGGGAGTCGGGGAATTCGGGGTTTGGGGCCGCCGGAGTCACCTAGTGCAG”, for which the binding signal was 26700 fluorescence intensity (a.u.).

With “TGAGAAAGAGAGAGAGAGGGAGATGGCTGGGGAGACGGGGCGGAGTCACCTAGTGCAG”, the binding signal was 9660 fluorescence intensity (a.u.).

Turning to “GTCATTTTGTCTTTTTCTCTAAGTCAAACTTCTTTAATTTCGGAGTCACCTAGTGCAG”, the binding signal is 10900 fluorescence intensity (a.u.).

Take “GGCTAGGTTGTGCGCGCCCTTCTCGATGTAGCAATAGCAACGGAGTCACCTAGTGCAG”: the binding signal is 8520 fluorescence intensity (a.u.).

Turning to “CCACGCCACGCGCCGCTCTCACTCGGTCACTCTCACTCTTCGGAGTCACCTAGTGCAG”, the binding signal was 9750 fluorescence intensity (a.u.).

For “ATTCTCAAATACCACTCGGGCCCACATGTCAGCCTTACTCCGGAGTCACCTAGTGCAG”, the binding signal is 8200 fluorescence intensity (a.u.).

In the case of “CCGTCCGCCATTGCAGCTTCGTTGTTCTGTACCTTCTTGCCGGAGTCACCTAGTGCAG”, the binding signal is 10900 fluorescence intensity (a.u.).

Consider “GGGCTGGAGATGGAGATGGAGATGGAGATGGAGGGTGGGTCGGAGTCACCTAGTGCAG”, for which the binding signal was 8660 fluorescence intensity (a.u.).

For the sequence “TAACGATTTTTTTTTTGGGAGGGTGGGGATTTTTTTTTTCCGGAGTCACCTAGTGCAG”, the binding signal was 24100 fluorescence intensity (a.u.).

“TATACTCCTTATCTTGGATTGGTAGTCTTTAGTTTGCTTTCGGAGTCACCTAGTGCAG”: the binding signal was 9320 fluorescence intensity (a.u.).

For the sequence “ACCCTCCACCCGCCACCGCCACCGCCGCCTTCGCCGCCGCCGGAGTCACCTAGTGCAG”, the binding signal was 9250 fluorescence intensity (a.u.).

“CACTACCTCAGTATTCTCTACTACTACTCTTTTCTCAGAGCGGAGTCACCTAGTGCAG”: the binding signal is 8470 fluorescence intensity (a.u.).

In the case of “ATAAACATTGACTCGCCGGAGTAGTTTTGAAACGTTTGACCGGAGTCACCTAGTGCAG”, the binding signal was 9180 fluorescence intensity (a.u.).

On to “AGAGATGCGTGTGTAGGCGGCGGGGAGGGGAGGGCTGTGACGGAGTCACCTAGTGCAG”, for which the binding signal is 17700 fluorescence intensity (a.u.).

As for “TTGGCGGTGGAGGCGGTGGTGGCTTTGGAGGAGACGGTGGCGGAGTCACCTAGTGCAG”, the binding signal is 8650 fluorescence intensity (a.u.).
